Growth data for 82 compounds are collected here from PubChem BioAssay (NCI).

SMILES strings stand for the structures. Values joined by “and” are separate entries in the source; they are usually repeats but may differ in a detail not shown here. Identical values can stand only once. This is part of a sample that, as a whole, favours compounds with a hit. Of some 83,000 tested, about 20% had one in any assay.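 Growth was measured after 48 h exposure to one concentration of compound in 96-well plates. Values under 10 count as active.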 Values without a mark were called inactive. Active and inactive are the calls of the source.

In the assay the test system is MDA-MB-468 breast. Description: NCI-60 one-dose screen, 48 h (100 = growth as untreated, 0 = no growth, -100 = all killed). Particulars: 10 µM unless noted.

Regarding `CCN(CC)CCn1c2ccc(OC)cc2c2sc3cc(O)ccc3c(=O)c21`, the growth is 60.3%.
The value for `CC(=S)NC(=O)C(=O)/C=C1/NC(=O)C(=O)S1` was 102%; that for `CCCCCCCCCCCCCCCC(=O)NS(=O)(=O)OC[C@H]1O[C@@H](n2cnc3c(N)ncnc32)[C@H](O)[C@@H]1O` was -51.5% (active); that for `COC(=O)[C@H](CCCCNC(=O)OCc1ccccc1)NC(=O)[C@@H](NC(=O)Nc1cc(C(F)(F)F)cc(C(F)(F)F)c1)C(C)C` was -12.9% [100 µM] (active).
The value for `COc1c(N2CC3CCCNC3C2)c(F)cc2c(=O)c(C(=O)N/N=C/c3c[nH]c4ccccc34)cn(C3CC3)c12` (configuration not stated) was 100%; that for `C#CC[C@@H]1C[C@]2(C)[C@H]3CC=C4[C@H]5[C@@H](C)[C@H](C)CC[C@]5(C(=O)NCCCCCCCCN)CC[C@@]4(C)[C@]3(C)CC[C@H]2C(C)(C)[C@H]1OC(C)=O` was 62.4%.
To `O=C1c2cccnc2C(=O)c2c1c(C(=O)OCCN1CCCCC1)c1ccccn21` belongs -16.6% (active); to `CC(=O)C(C)Cc1cc2c(cc1C)C(C)(C)CCC2(C)C` (configuration not stated), 97.6%; to `Cc1ccccc1/C=C/c1nn2c(-c3ccoc3C)nnc2s1`, 91.7%.
For the compound `Cc1nn(-c2ccc(F)cc2)c2ncnc(Nc3ccc(NC(=O)Nc4ccc(Cl)c(C(F)(F)F)c4)cc3)c12`, the growth was -2.58% (active).
With `OC1CCN(CCCOc2c3ccccc3nc3c2oc2ccccc23)CC1`, the growth was -16.4% (active).
Consider `Cc1ccc2c(n1)C(=O)C(Cl)=C(Nc1ccc(C)c(C)c1)C2=O`, for which the growth is -25.3% (active).
As for `Cc1ccc(NC(=S)NNC(=S)Nc2ccc(C)cc2)cc1`, the growth was 99.3% and 34%.
On to `Nc1nc2c(c3ncccc13)C(c1ccccc1)Cc1ncccc1-2` (configuration not stated), for which the growth was 55.8%.
On to `COc1ccc(-c2[nH]c3ccc(OC)cc3c2C=C(C#N)C#N)cc1`, for which the growth was -13.7% (active).
To `CCN1CCN(c2nc(C)cc(NCc3cc(Nc4ccnc5cc(Cl)ccc45)ccc3F)n2)CC1` belongs -23.1% (active).
With `Cn1cc(-c2csc(-c3cn(C)c4ncccc34)n2)c2cccnc21`, the growth was -10.8% (active).
For the compound `N=C(N)c1ccc(-c2ccc(-c3cc(Cl)cc(Cl)c3)s2)s1`, the growth is -63.4% (active).
With `COc1cccc(C2C(C#N)=C(N)Oc3cc(OCCCCCC[P+](c4ccccc4)(c4ccccc4)c4ccccc4)ccc32)c1` (configuration not stated), the growth was -64.3% (active).
Take `O=C1Cc2cc(CCN3CCN(c4nsc5ccccc45)CC3)c(Cl)cc2N1`: the growth is 49.1%.
To `CCN(CC)CCCC(C)N=C(C1=C(C(=NC(C)CCCN(CC)CC)c2cccc(OC)c2)C(=O)NC1=O)c1cccc(OC)c1` (configuration not stated) belongs -50.4% (active); to `CSc1[nH]c(=O)ncc1F`, 98.1%.
In the case of `O=C1C(=O)c2c(nc3ncccn23)-c2ccccc21`, the growth is -64.9% (active).
`C/C=C(\C)C(C(=O)NC1CCCCC1)N(C(=O)C1CCc2cc(F)ccc2O1)c1ccc([N+](=O)[O-])cc1` (configuration not stated): the growth was 85.6%.
As to `O=Cc1c(OCc2cnnn2CC(=O)Nc2ccc(Cl)cc2)ccc2ccccc12`, the growth was 104%.
To `C1C[S+]2CC[S+]1CC2` belongs 101%; to `Nc1[nH]n2cc(-c3ccccc3)nc2c1N=Nc1ccc(S(N)(=O)=O)cc1`, 32.6%; to `Cc1nc2sc(C(=O)Nc3ccc(Cl)cc3)c(N)c2cc1C(O)c1ccccc1` (configuration not stated), -0.107% (active).
With `COc1ccc([C@H]2[C@H](C(=O)Nc3cccnc3)c3ccccc3C(=O)N2c2ccccc2)cc1`, the growth was 97.7%.
On to `CC1(C)CC(OCCCC[P+](c2ccccc2)(c2ccccc2)c2ccccc2)CC(C)(C)N1O`, for which the growth was -44.2% (active).
On to `COc1cc(OC)c(/C=C/S(=O)(=O)Cc2cnc(OC)c(N)c2)c(OC)c1`, for which the growth is 23.6%.
On to `COc1cc(/C=C/C(=O)Nc2cccnc2Nc2cc(OC)c(OC)c(OC)c2)cc(OC)c1OC`, for which the growth was 99.8%.
For `CC(=O)c1ccc(NS(=O)(=O)c2ccc([N+](=O)[O-])cc2)cc1`, the growth was 98.9%.
Regarding `O=C(Nc1ccc(CN2CCc3nc4cc(O)c(O)cc4cc32)cc1)c1ccc(Cl)c(Cl)c1`, the growth is 97.4%.
The value for `COc1cccc(-c2nn(-c3ccccc3)cc2-c2ccnc(NCCCNS(=O)(=O)c3ccc(Cl)cc3)c2)c1` was 25.6%; that for `CC1(C)CC[C@]2(CO)CC[C@]3(C)[C@](O)([C@H](O)C[C@@H]4[C@@]5(C)CCCNC(C)(C)[C@@H]5CC[C@]43C)[C@@H]2C1` was 81.3%; that for `N/C(=N\S(=O)(=O)c1ccccc1)Nc1nc2ccccc2s1` was 91%.
As to `O=C1Nc2ccc(F)cc2/C1=C\c1c(-c2ccccc2)nc2ccccn12`, the growth is 35.6%.
Consider `CC1(O)CCCCCC1`, for which the growth was 100%.
For `COc1ccc(O)c(-c2cc(-c3ccc(Cl)cc3)c(C#N)c(=O)[nH]2)c1`, the growth is 78.8%.
To `N#Cc1c(-c2ccccc2)cc(-c2ccccc2)n(CCCC(=O)Nc2ccccc2N)c1=O` belongs 14.9%; to `CCCCCCN1CSC(=S)N(CCCCCC)C1`, 89%; to `COC1=CC(c2ccc[nH]2)=N/C1=C\c1[nH]c(C)c(C(=O)CCC(=O)Oc2ccc3c(c2)CCC2C3CC[C@]3(C)C(=O)CC[C@@H]23)c1C` (some centres not stated), 76.3%.
Take `Cc1cc2nc3[nH]c4ccccc4c3nc2cc1C`: the growth is 97.5%.
To `CC(=O)c1cc2c(cc1F)C(C)(C)CCC2(C)C` belongs 101%.
To `COc1ccc(N2C(=O)/C(=C/C(Cl)=C/c3ccc([N+](=O)[O-])cc3)SC2=S)cc1` belongs -11.8% (active).
On to `O=S(=O)(NCCCNc1nccc(-c2c(-c3ccccc3)nc3occn23)n1)c1ccc(Cl)cc1`, for which the growth was 67.1%.
To `Nc1ncnc2c1C(c1ccccc1)c1ccc3ccccc3c1O2` (configuration not stated) belongs 86.5%; to `Cc1n[nH]c(C)c1N=Nc1cccc2c1C(=O)c1ccccc1C2=O`, 96.2%.
The value for `CCN(CC)c1ccc(/C=C/C2=[N+](C)c3ccccc3C2(C)C)c(C)c1` was -9.14% (active); that for `CC1(C)CC[C@]23CC[C@]4(C)[C@H](CC[C@@H]5[C@@]6(C)C/C(=C/c7ccncc7)C(=O)C(C)(C)[C@@H]6CC[C@]54C)[C@H]2[C@H]1OC3=O` was 58.8% [100 µM].
The value for `Nc1nonc1-c1nc2ccccc2n1CC(=O)Nc1ccc2c(c1)COC2=O` was 26.2%.
`COc1cc2c(cc1OC)C(=O)OC2`: the growth is 97.1%.
Take `CN(C)CCS(=O)(=O)Nc1cc(-c2ccc3ncc(C#N)c(Nc4ccc(F)c(Cl)c4)c3c2)cnc1Cl`: the growth is -77.8% (active).
The value for `CC1(O)COCCCCOc2c(CN)cccc2NC(=O)c2nc(cnc2N)-c2ccc(cc2)S(=O)(=O)C(C)(C)C1` (configuration not stated) was -35.1% (active); that for `COc1cc(F)c(F)c(Nc2ccc(I)cc2F)c1NS(=O)(=O)C1(C[C@H](O)CO)CC1` was 67.4%.
For the compound `CN1CCN(Cc2ccc(NC(=O)c3cncc(C#Cc4c(N)ncc5ccccc45)c3)cc2C(F)(F)F)CC1`, the growth was -71.6% (active).
As for `Cc1cc(C(=O)O)c(N)c(C)n1`, the growth is 120%.
Consider `O=C(NCCNc1nccc(-c2c(-c3cccc(O)c3)nc3sccn23)n1)c1cccc(C(F)(F)F)c1`, for which the growth was 70.5%.
Take `COc1ccc(NC(=O)c2ccc(Nc3ncnc4c3cnn4-c3cccc(F)c3)cc2)cc1`: the growth is 100%.
Turning to `Cc1c(F)cc(C(N)=O)cc1NCC(=O)Nc1ccc([N+](=O)[O-])cc1`, the growth was 92.4%.
To `Oc1ccccc1C=Nc1ccccc1N=Cc1ccccc1O.[Cu+2]` belongs 47.5%; to `CCCCCCCCCNCCCCCCCCC`, 22.5%.
As to `CCN(CC)CCCC(CNc1ccnc2cc(Cl)ccc12)c1ccc(Cl)cc1` (configuration not stated), the growth is -78.1% (active) and -70.5% (active).
To `CCCCCSc1ccc2nc(NC(=O)OCCC)sc2c1` belongs 9.55% (active); to `CCCOc1ccc(/C=N/Nc2cc(C)nc3ccc(Br)cc23)cc1`, 96.1%.
The value for `Clc1ccc(CN2COc3c(ccc4cccnc34)C2)cc1Cl` was -71.9% (active); that for `O=C(O)c1ccccc1N=Cc1ccccc1` was 112%; that for `COc1cc2nc(Cl)nc(Nc3ccc(S(=O)(=O)Nc4nccs4)cc3)c2cc1OC` was 102%.
On to `C=CCn1c(SCC(=O)Nc2ccc(C(=O)/C=C/c3ccccc3)cc2)nnc1-c1ccc(OC)c(OC)c1`, for which the growth is 59.5%.
On to `Cc1ccc(-n2cc(/C=C/C(=O)c3ccc(O)cc3)c(-c3ccc(S(C)(=O)=O)cc3)n2)cc1`, for which the growth is 93.8%.
Consider `CC(=O)Oc1cc2ccccc2cc1C(C)C`, for which the growth is 98.8%.
To `CNC(=O)c1cc(Cn2nc(C)c(NC(=O)Nc3ccc(Cl)c(C(F)(F)F)c3)c2C)ccn1` belongs 97.5%; to `Cc1ccc(-c2nc(SCc3nc4cc(Cl)c(Cl)cc4[nH]3)[nH]c(=O)c2C#N)cc1`, 116%; to `Cc1cc(N/N=C/c2nc(-c3ccc(Br)cc3)oc2C)c2cc(Cl)ccc2n1`, 25.8%.
To `COc1nc2c(cc1S(=O)(=O)c1ccccc1)CCc1c-2cnn1-c1cccc(Cl)c1` belongs 60%.
In the case of `COc1ccc2oc3c(C)c4c(c(C)c3c2c1)C(=O)N(Cc1ccccc1)C4=O`, the growth is 100%.
Turning to `N#CCCN(NC(=O)OCc1ccccc1)C(=O)OCc1ccccc1`, the growth was 116%.
Regarding `O=C1C(Cl)=C(SC2=NCCN2)C(=O)c2ccccc21`, the growth is 0.366% (active).
Take `Nc1nc2ccc(-c3nc4ccc5[nH]ncc5c4c4c3CCC4)cc2s1`: the growth is -5.96% (active).
Take `O=C(c1ccc(O)cc1)[C@@H]1CN[C@@]2(C(=O)Nc3ccccc32)[C@H]1c1ccc(F)cc1`: the growth was 97.5%.
`O=C1c2c(Cl)c(Cl)c(Cl)c(Cl)c2C(=O)C2(Cl)CC=CCC12Cl` (configuration not stated): the growth is -77.2% (active).
